Activity calls are given as the source filed them. Calls follow the shape of the full dose curve.

The values below come from PubChem BioAssay (NCATS).

Holding throughout (assay): Confirmatory Screen for Target Class Profiling of Small Molecule Inhibitors of Methyltransferases (AID 1745852); as to activity change, negative = inhibition: % is scaled to controls: 0 for no effect and ±100 for the full control effect
Assay [1] concerns the target Catechol O-methyltransferase (Homo sapiens) (UniProt P21964). Conditions: MTase-Glo luminescence, SAH detection, recombinant enzyme; measured here: COMT max response; stronger effect = lower value.
The target in assay [2] is Guanidinoacetate N-methyltransferase (Homo sapiens) (UniProt Q14353). To be noted: MTase-Glo luminescence, SAH detection, recombinant enzyme; activity change, negative = inhibition: at 57.3 µM (top of the series) unless noted; series mostly up to 57.3 µM.
Assay [3] deals with Nicotinamide N-methyltransferase (Homo sapiens) (UniProt P40261). To be noted: MTase-Glo luminescence, SAH detection, recombinant enzyme; measured here: NNMT max response; stronger effect = lower value.
Chain of Nicotinamide N-methyltransferase (Homo sapiens) (P40261 whole entry, looked up): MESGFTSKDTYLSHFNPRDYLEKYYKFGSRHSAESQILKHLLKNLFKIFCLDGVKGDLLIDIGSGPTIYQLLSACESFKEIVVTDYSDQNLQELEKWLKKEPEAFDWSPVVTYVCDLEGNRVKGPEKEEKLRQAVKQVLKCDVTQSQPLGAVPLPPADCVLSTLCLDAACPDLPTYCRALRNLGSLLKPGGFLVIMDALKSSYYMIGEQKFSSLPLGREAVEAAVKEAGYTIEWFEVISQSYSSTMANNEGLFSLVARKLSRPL
Assay [4] addresses Phenylethanolamine N-methyltransferase (Homo sapiens) (UniProt P11086). To be noted: MTase-Glo luminescence, SAH detection, recombinant enzyme; measured here: PNMT max response; stronger effect = lower value.
Potency is read from the fitted curve at half-maximal effect.

Chain of Catechol O-methyltransferase (Homo sapiens) (P21964 whole entry, looked up): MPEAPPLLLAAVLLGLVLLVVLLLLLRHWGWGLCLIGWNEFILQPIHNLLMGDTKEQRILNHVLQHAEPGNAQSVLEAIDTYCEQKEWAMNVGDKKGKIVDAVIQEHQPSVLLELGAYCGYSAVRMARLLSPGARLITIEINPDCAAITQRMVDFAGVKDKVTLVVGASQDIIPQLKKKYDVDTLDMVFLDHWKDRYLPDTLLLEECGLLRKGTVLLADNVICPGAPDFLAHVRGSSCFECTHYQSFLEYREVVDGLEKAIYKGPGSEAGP
Chain of Phenylethanolamine N-methyltransferase (Homo sapiens) (P11086 whole entry, looked up): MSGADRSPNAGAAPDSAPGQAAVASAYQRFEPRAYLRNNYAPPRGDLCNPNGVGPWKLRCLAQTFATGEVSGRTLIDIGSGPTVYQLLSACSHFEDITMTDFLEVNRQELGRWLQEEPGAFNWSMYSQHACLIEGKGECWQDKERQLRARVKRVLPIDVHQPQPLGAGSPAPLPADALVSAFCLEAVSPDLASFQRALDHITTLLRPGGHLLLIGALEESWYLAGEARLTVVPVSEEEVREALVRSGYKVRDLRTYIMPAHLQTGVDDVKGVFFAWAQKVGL

For `Cc1ccc2c(c1)c(-n1cccc1)c1n2CC(C)(C(=O)NC2CCCCC2)N(Cc2ccccn2)C1=O` (stereo not given), the activity in assay [1] is 4.89%; in assay [3] it was -16.5%; in assay [4] it was 0%. For the same compound, in assay [2], the activity change, negative = inhibition was 0.484%.
For `Cc1ccc(C)c(N2CCN(C(=O)c3ccc4c(=O)[nH]c5c(C(=O)NC(C)C)sc(=S)n5c4c3)CC2)c1`, in that order: -41.7%, -76.8%, -17.9% and -2.19%.
For `c1ccc(-c2cc3c(cn2)NCCN(CC2CC2)C3)cc1`, the figures for the activity in assay [1], in assay [3] and in assay [4] were 8.66%, 4.63% and 6.73%, respectively. In assay [2], the activity change, negative = inhibition worked out at 7.08% [at 114 µM].
For `Cc1cnc(C2CC2)n1C1CCN(S(=O)(=O)c2ccc3c(c2)OCCO3)CC1`, in that order: -0.0283%, -30.4%, -0.889% and -2.25%.
Turning to `CN1CCC(N2CC[C@H](c3nc4ccccc4[nH]3)C2)CC1`, the values for the activity in assay [1], in assay [3] and in assay [4] were -6.53%, -26.5% and -6.23%, respectively. In assay [2], the activity change, negative = inhibition was -8.47% [at 114 µM].
The corresponding values for `Cn1cc(-c2cc3c(ccn3Cc3ccncc3)c(N3CCOCC3)n2)cn1` are -2.2%, -4.04%, -7.43% and -2.92% [at 85.7 µM].
In the case of `COc1ccc(C(=O)N(Cc2ccco2)S(=O)(=O)c2ccc3c(c2)n(C)c(=O)n3C)cc1`, the figures for the activity in assay [1], in assay [3] and in assay [4] were -5.23%, -20% and -5.7%, respectively. The activity change, negative = inhibition in assay [2] is -1.3%.
For `CN1CCC(N2C[C@@H]3C[C@H]2C(=O)N(CC2CC2)c2ccccc2O3)CC1`, in that order: 4.01%, -1.59%, 3.64% and 2.68% [at 85.7 µM].
In the case of `O=C(CCc1nnc2n(CCc3ccccc3)c(=O)c3ccccc3n12)N1CCN(c2ccccc2)CC1`, the activity in assay [1] is 0%; in assay [3], -41%; in assay [4], 0.144%. For the same compound, in assay [2], the activity change, negative = inhibition amounted to 0%.
For `CCCS(=O)(=O)N1CCCC(Cn2c(C)nc3cccnc32)C1` (stereo not given), the activity was 1.15% in assay [1], 7.76% in assay [3] and 4.99% in assay [4]. Further, in assay [2], the activity change, negative = inhibition was 2.96%.
For `FC(F)(F)c1ccnc(N2CC[C@H](c3nnc(-c4ccncc4)o3)C2)n1`, in that order: 2.16%, -59.3%, 3.21% and 0.304% [at 85.7 µM].
On to `COc1ccc(OC)c2c1cc1n2CC(C)(C(=O)NC2CCCCCC2)N(Cc2ccccn2)C1=O` (stereo not given), for which the activity was 3.33% in assay [1], -20.5% in assay [3] and -2.24% in assay [4]. Moreover, the Potency entry in assay [2] was “inactive”.
For `Cc1ccc(C(=O)O)c2c1N[C@H](c1cccc(Cl)c1)C1CC=CC21` (stereo not given in full), in that order: 2.41%, 3.29%, 2.81% and “inactive”.
As for `O=C(NCc1ccc(Cl)cc1)c1ccc2c(=O)[nH]c3c(C(=O)NC4CCCC4)sc(=S)n3c2c1`, the figures for the activity in assay [1], in assay [3] and in assay [4] were -32.6%, -79.2% and -80.2%, respectively. Besides, in assay [2], the Potency is 42.9 µM (active).
The corresponding values for `COc1ccc(-c2nc3ccccc3[nH]2)cc1` are -76.2%, -74.3%, -79.7% and 15.2 µM (active).
As for `COCc1cc(NCCCNc2cccnc2)ncn1`, the values for the activity in assay [1], in assay [3] and in assay [4] were -19.2%, -14.1% and -21%, respectively. For the same compound, the activity change, negative = inhibition in assay [2] was -12.2%.
For `CCN(CC)CCNC(=O)CCc1nnc2n(Cc3ccc(C)cc3)c(=O)c3ccccc3n12`, in that order: -5.02%, -14.5%, 0.867% and -3.03%.
Regarding `Cc1ccc(Cn2c(=O)c3ccccc3n3c(CCC(=O)NCCN4CCCC4)nnc23)cc1`, the activity in assay [1] is -6.32%; in assay [3], -16.1%; in assay [4], -2.34%. For the same compound, the activity change, negative = inhibition in assay [2] was -1.98%.
For the compound `COc1ccc(-c2[nH]ncc2CN2CC[C@H]3CC[C@@H](C2)N3)cc1`, the activity in assay [1] came to 11.4%; in assay [3] it was 10.4%; in assay [4], 7.25%. Moreover, the activity change, negative = inhibition in assay [2] worked out at 7.93%.
Consider `CN(C)CCNC(=O)c1ccnc(-c2nnc3ccc(N(C)c4ccccc4)nn23)c1`, for which the figures for the activity in assay [1], in assay [3] and in assay [4] were -5.96%, -14.4% and -6.46%, respectively. Also, the activity change, negative = inhibition in assay [2] is -11.8% [at 85.7 µM].
With `COc1ccc2c(c1)C(CN1CCN(c3ccc4oc(C(=O)O)cc4c3Cl)CC1)=CC(C)(C)CO2`, the figures for the activity in assay [1], in assay [3] and in assay [4] were -4.38%, -9.6% and 3.5%, respectively. Further, the activity change, negative = inhibition in assay [2] is 0.273%.
In the case of `CC(C)Cn1c(=O)c2ccccc2n2c(CCC(=O)NCCc3ccc(Cl)cc3)nnc12`, the activity is -5.92% in assay [1], -41% in assay [3] and -6.54% in assay [4]. Moreover, the activity change, negative = inhibition in assay [2] is -1.54%.
The corresponding values for `O=C(CCc1nnc2n(CCc3ccccc3)c(=O)c3ccccc3n12)N1CCN(C2CCCCC2)CC1` are 0%, -47.4%, 0.426% and 0%.
For `O=C(NCc1ccc(Cl)cc1)c1ccc2c(=O)nc3c(-c4ccccc4F)n[nH]n3c2c1`, in that order: -4.08%, -14.9%, -19.4% and -1.1%.
For the compound `CCNc1nccc(N2CCC(CC(=O)NCC(C)C)CC2)n1`, the activity is -2.4% in assay [1], -6.4% in assay [3] and -1.27% in assay [4]. In assay [2], the activity change, negative = inhibition is -5.08%.
With `CC(C)Cn1c(=O)c2ccccc2n2c(=O)n(CC(=O)c3cccc(Cl)c3)nc12`, the activity in assay [1] was -9.22%; in assay [3], -38.9%; in assay [4], -8.68%. For the same compound, the activity change, negative = inhibition in assay [2] is -5.46%.
The corresponding values for `COC(=O)[C@@H]1Cc2ncn(Cc3ccc(Cl)cc3)c2CN1CCCc1ccccc1` are 0.13%, -17%, -1.27% and 2.15% [at 85.7 µM].
For `COc1ccc(CCNC(=O)CCc2nnc3n(CC(C)C)c(=O)c4ccccc4n23)cc1OC`, in that order: -6.74%, -43.7%, -6.97% and -2.85%.
Consider `CC(C)c1ccc(NC(=O)Cn2c(=O)oc3cc(S(=O)(=O)NCc4ccccc4)ccc32)cc1`, for which the activity is 0% in assay [1], -3.77% in assay [3] and 0% in assay [4]. Moreover, in assay [2], the activity change, negative = inhibition stood at 0%.
Consider `CCCC1c2cccn2CCN1C(=O)Nc1cc(Cl)ccc1C` (stereo not given), for which the activity was 1.08% in assay [1], -4.96% in assay [3] and -0.621% in assay [4]. For the same compound, the Potency entry in assay [2] is “inactive”.
